# In PubChem BioAssay (Tox21):
# Results filed as inconclusive are left out. Entries that show only a call come without a potency. Unmarked numbers belong to inactive results. The source made the active and inactive calls. Calls follow the shape of the dose curve; as a rule, active = well fitted curve in the direction sought with a large enough effect in the repeat runs; inconclusive = weak or mixed curves; inactive = no such curve, though single readings can be large; an effect the other way counts as inactive or inconclusive.
# Legend:
# [1] = target: Cytochrome P450 2C19 (Homo sapiens) (UniProt P33261); assay: Cytochrome P450 Family 2 Subfamily C Member 19 (CYP2C19) small molecule antagonists: luciferase reporter qHTS assay (AID 1671197); also: nearly all actives have a fitted effect of over 65% in size; also: potency is read from the fitted curve at half-maximal effect; as to activity change, negative = inhibition: series mostly up to about 120 µM
# Sequence of Cytochrome P450 2C19 (Homo sapiens) (P33261 whole entry, looked up): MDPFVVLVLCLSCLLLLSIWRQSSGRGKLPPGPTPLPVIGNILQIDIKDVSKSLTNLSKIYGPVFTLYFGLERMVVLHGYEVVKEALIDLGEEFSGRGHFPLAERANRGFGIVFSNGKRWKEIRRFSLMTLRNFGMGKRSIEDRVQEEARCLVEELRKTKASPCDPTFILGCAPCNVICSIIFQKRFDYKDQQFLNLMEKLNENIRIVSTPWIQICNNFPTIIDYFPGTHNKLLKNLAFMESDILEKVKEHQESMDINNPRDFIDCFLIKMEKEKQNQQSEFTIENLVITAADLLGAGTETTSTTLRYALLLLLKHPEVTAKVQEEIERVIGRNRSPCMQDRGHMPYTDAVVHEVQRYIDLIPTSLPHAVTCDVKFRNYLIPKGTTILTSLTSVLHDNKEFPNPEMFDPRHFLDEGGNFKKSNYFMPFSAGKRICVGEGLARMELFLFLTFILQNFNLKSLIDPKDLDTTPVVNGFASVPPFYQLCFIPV
# Method in brief: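 First, compounds are pinned into enzyme-substrate mix and held 10 min at room temperature. Second, NADPH regeneration solution is added and plates incubate 1 h at 37C. Third, detection reagent is added and luminescence read after 20 min.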
# [2] = target: Cytochrome P450 1A2 (Homo sapiens) (UniProt P05177); assay: Cytochrome P450 Family 1 Subfamily A Member 2 (CYP1A2) small molecule antagonists: luciferase reporter qHTS assay (AID 1671199); also: nearly all actives have a fitted effect of over 50% in size; also: potency is read from the fitted curve at half-maximal effect; as to activity change, negative = inhibition: series mostly up to about 120 µM
# Sequence of Cytochrome P450 1A2 (Homo sapiens) (P05177 whole entry, looked up): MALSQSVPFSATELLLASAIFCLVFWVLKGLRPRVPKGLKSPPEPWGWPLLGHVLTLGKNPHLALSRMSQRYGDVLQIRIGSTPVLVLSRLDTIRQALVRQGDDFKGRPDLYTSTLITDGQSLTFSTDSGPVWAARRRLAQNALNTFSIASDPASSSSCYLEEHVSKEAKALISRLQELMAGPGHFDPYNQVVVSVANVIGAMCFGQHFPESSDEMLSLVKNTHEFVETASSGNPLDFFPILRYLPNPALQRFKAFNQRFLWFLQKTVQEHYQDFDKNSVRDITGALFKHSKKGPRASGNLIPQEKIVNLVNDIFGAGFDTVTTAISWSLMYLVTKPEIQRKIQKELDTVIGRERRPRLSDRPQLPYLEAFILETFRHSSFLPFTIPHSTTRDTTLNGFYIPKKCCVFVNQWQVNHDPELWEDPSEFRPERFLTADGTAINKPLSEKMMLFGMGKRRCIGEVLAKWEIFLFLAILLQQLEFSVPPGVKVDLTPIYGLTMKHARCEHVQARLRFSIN
# Method in brief: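 Room-temperature CYP1A2 reaction with proluciferin substrate: compounds added from DMSO, 10 min preincubation, NADPH regeneration for 1 h. Luciferin detection reagent then added; luminescence recorded as RLU.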
# [3] = target: Voltage-gated inwardly rectifying potassium channel KCNH2 (Homo sapiens) (UniProt Q12809); assay: Human Ether-a-go-go-Related Gene (hERG) channel small molecule antagonists: fluorescence cell-based qHTS assay (AID 1671200); also: nearly all actives have a fitted effect of over 50% in size; also: potency is read from the fitted curve at half-maximal effect;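 as to activity change, negative = inhibition: hERG-expressing U2OS cells given a thallium stimulus after FluxOR II dye loading; series mostly up to about 77 µM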
# Sequence of Voltage-gated inwardly rectifying potassium channel KCNH2 (Homo sapiens) (Q12809 whole entry, looked up): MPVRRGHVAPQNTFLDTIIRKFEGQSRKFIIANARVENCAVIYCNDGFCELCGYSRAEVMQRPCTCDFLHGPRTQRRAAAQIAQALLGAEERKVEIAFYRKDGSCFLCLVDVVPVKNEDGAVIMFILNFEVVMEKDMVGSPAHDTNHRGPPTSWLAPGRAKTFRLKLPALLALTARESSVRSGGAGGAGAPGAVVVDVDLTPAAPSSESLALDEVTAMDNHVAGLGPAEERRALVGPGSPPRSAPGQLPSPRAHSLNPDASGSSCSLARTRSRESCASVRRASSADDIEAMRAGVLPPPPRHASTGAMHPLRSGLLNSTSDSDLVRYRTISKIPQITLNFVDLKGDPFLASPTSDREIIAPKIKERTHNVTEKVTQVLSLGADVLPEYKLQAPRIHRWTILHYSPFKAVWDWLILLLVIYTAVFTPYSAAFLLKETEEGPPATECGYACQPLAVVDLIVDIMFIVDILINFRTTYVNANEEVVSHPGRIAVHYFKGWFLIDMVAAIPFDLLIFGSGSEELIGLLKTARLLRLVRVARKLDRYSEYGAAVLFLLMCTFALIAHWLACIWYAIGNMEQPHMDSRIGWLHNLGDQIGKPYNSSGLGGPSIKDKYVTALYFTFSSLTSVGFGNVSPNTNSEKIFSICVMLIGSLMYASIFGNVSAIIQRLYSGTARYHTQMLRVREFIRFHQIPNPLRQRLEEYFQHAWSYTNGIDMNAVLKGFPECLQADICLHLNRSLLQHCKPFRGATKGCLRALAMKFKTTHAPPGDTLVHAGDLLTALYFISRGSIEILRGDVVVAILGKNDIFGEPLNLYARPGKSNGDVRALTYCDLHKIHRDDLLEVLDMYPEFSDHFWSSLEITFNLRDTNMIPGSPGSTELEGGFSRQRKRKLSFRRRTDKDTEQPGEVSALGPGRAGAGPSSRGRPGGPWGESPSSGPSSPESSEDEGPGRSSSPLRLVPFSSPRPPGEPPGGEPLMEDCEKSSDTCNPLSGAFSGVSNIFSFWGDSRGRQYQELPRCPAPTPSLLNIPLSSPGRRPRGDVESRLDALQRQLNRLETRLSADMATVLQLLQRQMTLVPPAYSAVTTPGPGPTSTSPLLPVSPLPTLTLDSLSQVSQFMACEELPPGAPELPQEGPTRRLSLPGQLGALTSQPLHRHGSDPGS
# Method in brief: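 Cell line hERG-U2OS; dye FluxOR II, 1 h RT dark; Tl+ stimulus; ex 480/em 540 nm, read each second for 2 min.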
# [4] = target: Cytochrome P450 3A4 (Homo sapiens) (UniProt P08684); assay: Cytochrome P450 Family 3 Subfamily A Member 4 (CYP3A4) small molecule antagonists: luciferase reporter qHTS assay (AID 1671201); also: nearly all actives have a fitted effect of over 50% in size; also: potency is read from the fitted curve at half-maximal effect; as to activity change, negative = inhibition: series mostly up to about 120 µM
# Sequence of Cytochrome P450 3A4 (Homo sapiens) (P08684 whole entry, looked up): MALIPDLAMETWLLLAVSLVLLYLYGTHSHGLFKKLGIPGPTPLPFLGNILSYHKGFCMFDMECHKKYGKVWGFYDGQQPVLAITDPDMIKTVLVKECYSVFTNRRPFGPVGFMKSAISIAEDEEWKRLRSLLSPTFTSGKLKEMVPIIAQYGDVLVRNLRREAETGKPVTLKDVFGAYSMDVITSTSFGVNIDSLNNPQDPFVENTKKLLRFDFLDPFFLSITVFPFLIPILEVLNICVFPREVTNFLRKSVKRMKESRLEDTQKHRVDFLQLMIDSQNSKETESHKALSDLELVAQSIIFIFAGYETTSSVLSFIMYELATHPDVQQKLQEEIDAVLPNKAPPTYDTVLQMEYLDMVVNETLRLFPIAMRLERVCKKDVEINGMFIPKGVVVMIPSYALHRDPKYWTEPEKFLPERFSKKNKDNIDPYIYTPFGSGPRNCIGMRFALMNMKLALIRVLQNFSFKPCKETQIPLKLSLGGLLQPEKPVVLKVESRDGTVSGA
# Method in brief: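 Room-temperature assay throughout: 10 min compound–enzyme/substrate preincubation, 1 h reaction after NADPH regeneration solution, 20 min detection. Luciferin formed from proluciferin substrate is quantified by luminescence.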
# [5] = target: Cytochrome P450 2C9 (Homo sapiens) (UniProt P11712); assay: Cytochrome P450 Family 2 Subfamily C Member 9 (CYP2C9) small molecule antagonists: luciferase reporter qHTS assay (AID 1671198); also: series mostly up to about 120 µM; nearly all actives have a fitted effect of over 50% in size
# Sequence of Cytochrome P450 2C9 (Homo sapiens) (P11712 whole entry, looked up): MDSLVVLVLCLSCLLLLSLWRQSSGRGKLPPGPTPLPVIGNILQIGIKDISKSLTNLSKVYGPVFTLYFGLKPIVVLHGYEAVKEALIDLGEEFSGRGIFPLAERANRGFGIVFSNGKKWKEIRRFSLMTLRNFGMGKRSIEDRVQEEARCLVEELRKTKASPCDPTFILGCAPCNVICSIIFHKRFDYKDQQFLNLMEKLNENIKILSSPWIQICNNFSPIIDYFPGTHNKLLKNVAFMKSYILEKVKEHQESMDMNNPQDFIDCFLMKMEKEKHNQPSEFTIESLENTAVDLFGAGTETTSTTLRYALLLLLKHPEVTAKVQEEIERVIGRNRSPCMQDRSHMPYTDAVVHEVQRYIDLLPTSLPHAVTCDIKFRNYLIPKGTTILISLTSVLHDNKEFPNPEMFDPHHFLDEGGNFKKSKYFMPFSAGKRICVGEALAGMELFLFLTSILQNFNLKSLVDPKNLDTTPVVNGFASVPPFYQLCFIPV
# Method in brief: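 P450-Glo proluciferin substrate with CYP2C9 enzyme; 10 min RT preincubation, then NADPH regeneration 1 h at 37C; luciferin detection reagent 20 min RT, luminescence in relative luminescence units.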
compound,measurement,setting,value
CC1(C)[C@H]2CC[C@]1(C)[C@H](O)C2,Potency,[1],inactive
same,Potency,[2],inactive
same,Potency,[3],inactive
same,Potency,[4],inactive
CN1CCN(C2=Nc3ccccc3Sc3ccc(Cl)cc32)CC1,Potency,[1],21.9 µM (active)
same,Potency,[2],inactive
CCCCCCCC/C=C\CCCCCCCC(N)=O,Potency,[1],inactive
same,Potency,[2],35.6 µM (active)
same,Potency,[3],inactive
same,Potency,[4],inactive
COC(Cc1ccccc1)OC,Potency,[1],inactive
same,Potency,[2],inactive
same,Potency,[3],inactive
same,Potency,[4],inactive
CC(=O)[C@@]1(O)CC[C@H]2[C@@H]3C[C@H](C)C4=CC(=O)CC[C@]4(C)[C@H]3CC[C@@]21C,Potency,[1],1.95 µM (active)
same,Potency,[2],inactive
same,Potency,[3],inactive
same,Potency,[4],inactive
O=C1Nc2cc(Cl)ccc2Oc2ccccc21,Potency,[1],15.5 µM (active)
same,Potency,[2],1.95 µM (active)
same,Potency,[3],inactive
same,Potency,[4],inactive
O=S(=O)(O)c1ccc(O)c2ncccc12,Potency,[1],inactive
same,Potency,[2],inactive
same,Potency,[3],inactive
same,Potency,[4],inactive
O=C(O)COC(=O)Cc1ccccc1Nc1c(Cl)cccc1Cl,Potency,[1],inactive
same,Potency,[2],inactive
same,Potency,[3],inactive
same,Potency,[4],inactive
CC(=O)N(CC(=O)N(C)C)c1ccccc1,Potency,[1],inactive
same,Potency,[2],inactive
same,Potency,[3],inactive
same,Potency,[4],inactive
CC(=O)OCCc1ccccc1,Potency,[1],inactive
same,Potency,[2],inactive
same,Potency,[3],inactive
same,Potency,[4],inactive
CCOc1ccc(NC(=O)CC(C)=O)cc1,Potency,[1],56.4 µM (active)
same,Potency,[2],31.7 µM (active)
same,Potency,[3],inactive
same,Potency,[4],inactive
Cc1cc(O)ccc1N,Potency,[1],17.9 µM (active)
same,Potency,[2],17.9 µM (active)
same,Potency,[3],inactive
same,Potency,[4],11.3 µM (active)
CC(C)CCCC(C)CCO (stereo unspecified),Potency,[1],inactive
same,Potency,[2],inactive
same,Potency,[3],inactive
same,Potency,[4],inactive
CCCCCCCCCCCCCCCCCBr,"activity change, negative = inhibition",[1],4.88% [at 23.6 µM]
same,"activity change, negative = inhibition",[2],-12.4% [at 23.6 µM]
same,"activity change, negative = inhibition",[3],7.46% [at 15.8 µM]
same,"activity change, negative = inhibition",[4],1.19% [at 23.6 µM]
CC1(C)CCC(C)(C)c2cc(NC(=O)c3ccc(C(=O)O)cc3)ccc21,Potency,[1],inactive
same,Potency,[2],inactive
same,Potency,[3],inactive
Nc1nc(N)c(-c2ccccc2)s1,Potency,[1],inactive
same,Potency,[2],30.9 µM (active)
same,Potency,[3],inactive
CC(C)(C)c1cc(CO)cc(C(C)(C)C)c1O,Potency,[1],25.7 µM (active)
same,Potency,[2],inactive
same,Potency,[3],inactive
same,Potency,[4],36.3 µM (active)
CC[C@]12CCCN3CCc4c(n(c5ccccc45)C(=O)C1)[C@@H]32,Potency,[1],4.9 µM (active)
same,Potency,[2],inactive
same,Potency,[3],1.69 µM (active)
CCCc1ccccc1,Potency,[1],inactive
same,Potency,[2],inactive
same,Potency,[3],inactive
same,Potency,[4],inactive
CCCCC(CC)COCCCN (stereo unspecified),Potency,[1],5.58 µM (active)
same,Potency,[2],11.1 µM (active)
same,Potency,[3],38.5 µM (active)
same,Potency,[4],9.92 µM (active)
CCCCOC(=O)/C=C\C(=O)OCCCC,Potency,[1],3.28 µM (active)
same,Potency,[2],7.34 µM (active)
same,Potency,[3],inactive
same,Potency,[4],inactive
CCCC(C)C,Potency,[1],71.7 µM (active)
same,Potency,[2],63.9 µM (active)
same,Potency,[3],inactive
same,Potency,[4],inactive
O=C1c2cccc(O)c2C(=O)c2c(O)cc(CO)cc21,Potency,[1],inactive
same,Potency,[2],8.94 µM (active)
same,Potency,[3],inactive
same,Potency,[4],inactive
O=C(O)C1CCC(C(=O)O)CC1 (stereo unspecified),Potency,[1],inactive
same,Potency,[2],inactive
same,Potency,[3],inactive
same,Potency,[4],inactive
CN1CCC[C@@H]1c1cccnc1,Potency,[1],inactive
same,Potency,[2],inactive
same,Potency,[3],inactive
Oc1ccc2c(c1)OCO2,Potency,[1],19.9 µM (active)
same,Potency,[2],31.5 µM (active)
same,Potency,[3],inactive
same,Potency,[4],22.3 µM (active)
COCCO,Potency,[1],inactive
same,Potency,[2],inactive
same,Potency,[3],inactive
same,Potency,[4],inactive
Cc1cccc(OCCOc2cccc(C)c2)c1,Potency,[1],3.77 µM (active)
same,Potency,[2],8.45 µM (active)
same,Potency,[3],inactive
C[C@@H](C1=C(CCN(C)C)Cc2ccccc21)c1ccccn1,Potency,[1],inactive
same,Potency,[2],inactive
same,Potency,[3],19 µM (active)
same,Potency,[4],inactive
CN(C)CC[C@@H](c1ccc(Br)cc1)c1ccccn1,Potency,[1],inactive
same,Potency,[2],24.5 µM (active)
same,Potency,[3],inactive
same,Potency,[4],inactive
CC(C)(C)C(=O)OCOP(=O)(COCCn1cnc2c(N)ncnc21)OCOC(=O)C(C)(C)C,Potency,[1],inactive
same,Potency,[2],inactive
NC(N)=N/N=C/c1c(Cl)cccc1Cl,Potency,[1],inactive
same,Potency,[2],15.5 µM (active)
same,Potency,[3],inactive
same,Potency,[4],inactive
Cc1cccc(Oc2ccccc2)c1,Potency,[1],69.2 µM (active)
same,Potency,[2],34.7 µM (active)
same,Potency,[3],13.5 µM (active)
same,Potency,[4],34.7 µM (active)
CCCCCCCCCC=O,Potency,[1],inactive
same,Potency,[4],inactive
OC(CCN1CCCCC1)(c1ccccc1)C1CCCCC1 (stereo unspecified),Potency,[5],inactive
same,Potency,[2],inactive
CN1CCC(=C2c3ccccc3C=Cc3ccccc32)CC1,Potency,[1],24.5 µM (active)
same,Potency,[2],inactive
same,Potency,[4],inactive
COc1ccc(C(C)=O)cc1,Potency,[1],inactive
same,Potency,[2],29.1 µM (active)
same,Potency,[3],inactive
same,Potency,[4],inactive
CCCCC(CC)(CO)CO,Potency,[1],56.4 µM (active)
same,Potency,[2],inactive
same,Potency,[3],inactive
same,Potency,[4],inactive
C1=Cc2ccccc2C1,Potency,[1],39.9 µM (active)
same,Potency,[3],inactive
same,Potency,[4],inactive
